Drawing on PubChem BioAssay (NCI), this text covers growth for 40 molecules.

About 83,000 compounds went through this panel and 20% of them were active in at least one assay; those are over-represented in the sample as a whole.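 Single-dose data. Exposure time 48 hours. Values below 10 considered active.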 Unmarked numbers belong to inactive results.

The assay relates to SK-OV-3 ovarian. Nature of the assay: NCI-60 one-dose screen, 48 h (100 = growth as untreated, 0 = no growth, -100 = all killed). The settings on record: 10 µM unless noted. Here is the method: Growth inhibition of the SK-OV-3 human tumor cell line is measured as a screen for anti-cancer activity. Cells are grown in 96 well plates and exposed to the test compound for 48 hours. Compounds are tested at a single concentration, which is 10^-5 M for most compounds. The reported endpoint is percent growth (GI% or GIPRCNT), where numbers from 0 - 100% represent growth inhibition, and numbers from -100% - 0 represent cell death. For example, a value of 40 represents 60% growth inhibition. A value of 0 means no net growth occurred over the course of the experiment. A value of -40 indicates 40% of cells at the beginning of the experiment died by the end of the experiment. A value of -100 means all cells are dead at the end of the experiment.
NCI-60 Human Tumor Cell Lines Screen was performed using the standard one-dose NCI protocol, which is described in more detail at https://dtp.cancer.gov/discovery_development/nci-60/default.htm.
Compounds with GIPRCNT values below 10 were considered active. Activity score was based on GIPRCNT using the following formula: […]
Score is 0 for GIPRCNT values of 100 or above, 50 for GIPRCNT values of 0, and 100 for GIPRCNT values of -100.
As for `Cc1c(Cl)cccc1NC(=O)c1sc2nc3c(cc2c1N)COCC3`, the growth was 26.5%. For `O=C(CN1N=C(c2ccc(F)cc2)CCC1=O)Nc1nc2ccccc2s1` the value was 73.5%; for `Cc1[nH]c2ncnc(Oc3ccc(NC(=O)Nc4ccc(Cl)c(C(F)(F)F)c4)cc3)c2c1C`, 91.9%; for `NCCN1CCNCC1`, 101%. In the case of `COc1ccccc1Nc1nnc(-c2ccc(Cl)cc2)o1` it was 47.7%; in that of `COc1ccc(C(=O)c2cc(F)c(F)c(OC)c2F)cc1OC(=O)CCl`, 45.9%; in that of `COc1cc(NCC(=O)Nc2cc(Nc3ccc(C)cc3)ncn2)c(Cl)c(OC)c1Cl`, 81.9%. Take `CCc1n(Cc2ccc3ccccc3c2)c2ccccc2[n+]1Cc1ccc2ccccc2c1`: the growth was 83%.

`O=C(O)c1cn(C2CC2)c2cc(N3CCN(C(=O)CSc4nnc(-c5ccc(Cl)cc5)n4-c4ccccc4)CC3)c(F)cc2c1=O`: the growth is 79.8%. In the case of `COc1cc2nc3c(=O)n(-c4ccc(C#N)cc4)cnn3c(=O)c2cc1OC` it was 101%; in that of `O=C(O)C(C(=O)O)c1cccc2ccccc12`, 101%; in that of `CCOC(=O)c1c(C(F)(F)F)n([O-])c2ccc(Cl)cc2[n+]1=O`, 66.6%.

Turning to `CCCCn1c(=O)c(/C=C/C(=O)/C=C/c2ccc(OC)cc2)cc2cc(Cl)ccc21`, the growth was 108%.

In the case of `C=C1C(=O)O[C@H]2[C@H]1CC/C(COC(=O)CCCCCCCCC(=O)OC/C1=C/CC[C@@]3(C)O[C@H]3[C@H]3OC(=O)C(=C)[C@@H]3CC1)=C\CC[C@@]1(C)O[C@@H]21`, the growth is 86.9%. Consider `O=C(O)c1ccc(-n2cc(/C=N/Nc3ccc(Cl)cc3Cl)c(-c3ccccc3)n2)cc1`, for which the growth was 89.4%. In the case of `CC(=O)OCC1SC(OC(C)=O)C(NC(=O)/C=C/CCl)C(OC(C)=O)C1OC(C)=O` (stereo not given) it was 86.4%; in that of `CC[C@]12C=CCN3CC[C@@]4(c5cc(NC(=O)CCC(=O)O[C@H]6CC[C@H]7[C@@H]8CC[C@H]9CC(=O)CC[C@]9(C)[C@H]8CC[C@]67C)c(OC)cc5N(C)[C@H]4[C@@](O)(C(=O)OC)[C@@H]1OC(C)=O)[C@@H]32`, 98.6%. With `O=C(CSC(=S)N1CCCCC1)Nc1ccccc1`, the growth is 106%.

For `CCOC(=O)C1=C(C)n2nc(CC#N)c(C#N)c2NC1c1ccc(CC)cc1` (stereo not given), the growth is 98.2%. On to `COc1ccc(-c2nnc(N3CCN(C(=O)CN4CCN(c5ccccc5)CC4)CC3)nc2-c2ccc(OC)cc2)cc1`, for which the growth was 74.4%. In the case of `COc1cc(/C=C/CO)cc(OC)c1O[C@@H]1O[C@H](CO)[C@@H](O)[C@H](O)[C@H]1O` it was 100%. Consider `O=C(CCCCCCCCC(=O)Nc1cccc(C2=NCCN2)c1)Nc1cccc(C2=NCCN2)c1`, for which the growth is 113%.

Regarding `COc1ccc2c(c1)Oc1nc(N)c(C#N)c(N)c1C2Sc1ccc(SC)cc1` (stereo not given), the growth was 94.4%. As for `COc1cc(C2=NN(C(C)=O)C(c3cccc(Nc4ccnc5cc(C(F)(F)F)ccc45)c3)C2)cc(OC)c1OC` (stereo not given), the growth is 69.3%. For `C=CCn1c(SCC(=O)Nc2ccc(C(=O)/C=C/c3cc(OC)c(OC)c(OC)c3)cc2)nnc1-c1ccccc1` the value was 110%; for `Cc1nc2sc(C(=O)Nc3ccccc3Cl)c(N)c2cc1C(C)O` (stereo not given), 78.7%. As to `CCOc1ccc(C2N(c3cc(OC)c(OC)c(OC)c3)C(=O)C2(F)F)cc1` (stereo not given), the growth was 71.9%.

`CC(=O)c1ccc(NC(=O)CSc2nnc(-c3cc(-c4ccc(C)cc4)nc4ccccc34)o2)cc1`: the growth was 81.7%. In the case of `CC(=O)c1ccc(NC(=O)CSc2nnc(-c3cc(-c4ccc(Cl)cc4)nc4ccccc34)o2)cc1` it was 90.1%.

Turning to `CCOC(=O)C(=Cc1c(-c2ccccc2)[nH]c2ccccc12)C(=O)OCC`, the growth is 94.5%.

Consider `COc1ccc2nc3nc4ccc[nH]c4cc3c2c1`, for which the growth was 89%. Take `COc1ccc2oc(=O)cc(-c3c(C#N)c(N)n4nc(N)c(C#N)c4c3C#N)c2c1`: the growth was 93.2%. On to `Cc1ccc(C(=O)O)o1`, for which the growth was 101%. In the case of `CSc1nc(-c2cccs2)c2c(N)[nH]nc2n1` it was 89.9%; in that of `O=S(=O)(O)c1ccc(N=NSc2ccc3ccccc3c2)cc1`, 112%. In the case of `CSc1nc(-c2ccc(F)cc2)c(C#N)c(N2CCOCC2)n1` it was 97.3%; in that of `c1ccc2c3c([nH]c2c1)C(c1ccc(C2NCCc4c2[nH]c2ccccc42)cc1)NCC3` (stereo not given), 49.1%; in that of `Cc1c(Cl)cccc1NC(=O)c1sc2nc3c(cc2c1N)CN(Cc1ccccc1)CC3`, 44.2%. For `O=C1CS/C(=N/c2nnc(-c3ccc(O)cc3)s2)N1`, the growth is 82%.

Consider `C#Cc1ccccc1NC(=O)c1sc2nc3c(cc2c1N)CCCCC3`, for which the growth is 100%.
